Source: PubChem BioAssay (NCI)
This is part of a sample that, as a whole, favours compounds with a hit. Of some 83,000 tested, about 20% had one in any assay.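 Percent growth is the endpoint: 0 to 100 indicates growth inhibition (40 means 60% inhibition), 0 means no net growth, and negative values indicate cell death.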 A number with no mark means an inactive call. Active and inactive are the calls of the source. How the source made its calls: active means growth percent below 10; inactive means the rest.

Assays:
Test in all cases: NCI-60 one-dose screen, 48 h (100 = growth as untreated, 0 = no growth, -100 = all killed)
Details in all cases: 10 µM unless noted
SK-MEL-2 melanoma = test system: SK-MEL-2 melanoma
EKVX NSCLC = test system: EKVX NSCLC
SN12C renal = test system: SN12C renal
UO-31 renal = test system: UO-31 renal
TK-10 renal = test system: TK-10 renal
ACHN renal = test system: ACHN renal
CAKI-1 renal = test system: CAKI-1 renal
A498 renal = test system: A498 renal
CCRF-CEM leukemia = test system: CCRF-CEM leukemia
MOLT-4 leukemia = test system: MOLT-4 leukemia
SR leukemia = test system: SR leukemia
OVCAR-8 ovarian = test system: OVCAR-8 ovarian
OVCAR-5 ovarian = test system: OVCAR-5 ovarian
OVCAR-4 ovarian = test system: OVCAR-4 ovarian
SK-OV-3 ovarian = test system: SK-OV-3 ovarian
OVCAR-3 ovarian = test system: OVCAR-3 ovarian
HS 578T breast = test system: HS 578T breast
NCI/ADR-RES ovarian = test system: NCI/ADR-RES ovarian
RPMI-8226 leukemia = test system: RPMI-8226 leukemia
IGROV1 ovarian = test system: IGROV1 ovarian

Compound | growth (SK-MEL-2 melanoma) | growth (EKVX NSCLC) | growth (SN12C renal) | growth (UO-31 renal) | growth (TK-10 renal) | growth (ACHN renal) | growth (CAKI-1 renal) | growth (A498 renal) | growth (CCRF-CEM leukemia) | growth (MOLT-4 leukemia) | growth (SR leukemia) | growth (OVCAR-8 ovarian) | growth (OVCAR-5 ovarian) | growth (OVCAR-4 ovarian) | growth (SK-OV-3 ovarian) | growth (OVCAR-3 ovarian) | growth (HS 578T breast) | growth (NCI/ADR-RES ovarian) | growth (RPMI-8226 leukemia) | growth (IGROV1 ovarian)
Cc1c(N2CCCCC2)[nH]c2ccccc12 | 119% | 117% | 98.4% | 125% | 121% | 115% | 101% | 123% | 55.1% | 110% | 119% | 105% | 124% | 142% | 118% | 125% | 96.2% | 107% |  | 
Cc1cc(N2CCOCC2)nc(N(CCCNc2ccnc3cc(Cl)ccc23)Cc2ccc3c(c2)OCO3)n1 | -18.5% (active) | 3.49% (active) | 21% | -32.3% (active) | -66% (active) | -86.2% (active) | 35.2% | -31.5% (active) | -5.56% (active) | -36.2% (active) | -29.2% (active) | -52.4% (active) | 22.7% | -37.9% (active) |  | -88.6% (active) | 9.54% (active) | -36.1% (active) |  | 
CS(=O)(=O)Nc1cc(-c2ccc3ncnc(Nc4cccc(Cl)c4)c3c2)cnc1Cl | -40.6% (active) | -23.9% (active) | 16.2% | -2.12% (active) | -20.4% (active) | 11.8% | 2.5% (active) | -58.1% (active) | 14.7% | -16% (active) |  | 16.4% | 7.66% (active) | 13.7% | -28.4% (active) | -10.7% (active) | -13.6% (active) | 19.2% | -44.8% (active) | -25.7% (active)
CCc1ccc(Cc2cnc(NC(=O)c3cc(C)oc3C)s2)cc1 | 59.4% | 39.6% | 45.1% | 43.6% | 60.1% | 48.7% | 22.2% | 8.18% (active) | 28.5% | 29.2% |  | 52.9% | 55.2% | 54.7% | 52.8% | 16.7% | 23.6% | 34.1% | 51% | 43%
O=C(Nc1ccc(Oc2cccc(F)c2)c(Cl)c1)c1cnccn1 | 37.7% | 51.3% | 45.6% | 43.4% | 59.5% | 37.7% | 25.2% | 69.4% | 18.4% | 41.2% | 20.8% | 37.5% | 56.6% | 44.5% | 86% | -17.8% (active) | 27.8% | 9.06% (active) |  | 40.5%
CN1CCN(Cc2ccc(NC(=O)c3cncc(C#Cc4c(N)ncc5cc(F)ccc45)c3)cc2C(F)(F)F)CC1 | -2.97% (active) | 69.6% | 41.7% | 14.6% | 67.4% | 40.4% | 62% | 73.6% | -13.6% (active) | -59.6% (active) |  | 28% | 43.7% | 54.4% | 82.6% | 76.3% | 31.8% | 10.3% | -14% (active) | 15.1%
O=C(Nc1ccccc1CNc1nc(Nc2ccc(OCCN3CCCC3)cc2)ncc1Cl)NC1CCCCC1 | 115% | 95% | 88.1% | 56.3% | 116% | 78.2% | 94.3% | 75.3% | 12% | 72.3% |  | 57.5% | 114% | 46.6% | 104% | 99.5% | 85.2% | 74% | 60.8% | 88.1%
COC(CCP(=O)(c1ccccc1)c1ccccc1)(C(=O)c1ccccc1)c1ccccc1 (stereo not drawn) | 34.7% | 59.2% | 96.7% | 33.4% | 81.1% | 71.5% | 87.1% | 83.4% | 35.4% | 18.3% | -8.14% (active) | 77% | 84.1% | 61.3% | 83.5% | 77.1% | 83.5% | 57.7% |  | -19.4% (active)
CC(=O)O[C@H]1C[C@@]2(C)[C@@H](C[C@@H](O)[C@H]3[C@@]4(C)CC[C@H](N5CCCC5)[C@@H](C)[C@@H]4CC[C@@]32C)/C1=C(\CCC=C(C)C)C(=O)O | 100% | 94% | 98.4% | 81.2% | 95.1% | 102% | 91.6% | 104% | 42.8% | -57.9% (active) | 24% | 102% | 102% | 101% |  | 101% | 95.3% | 95.1% |  | 105%
CCN1C(=O)N(CC)C2C1NN=c1s/c(=C\c3ccccc3)c(=O)n12 (stereo not drawn) | 42.5% | 47.1% | 26.5% | 37.9% | 65.6% | 30.2% | 27.1% | 9.75% (active) | 6.04% (active) | 10.9% |  | -9.95% (active) | 30.2% | 48.1% | 33.5% | -7.69% (active) | 16.8% | 2.31% (active) | 11.6% | 19.8%
CCC(=C(c1ccc(OCCN(CC)CC)cc1)c1ccc(OCCN(CC)CC)cc1)c1ccc(Cl)cc1 | -44.9% (active) | 77.1% | -77% (active) | -81.2% (active) | -79.3% (active) | -90.2% (active) | -89.4% (active) | 43.3% | -65.3% (active) | -60.1% (active) | -39.7% (active) | -49.8% (active) | -52.8% (active) | -38.9% (active) | 55.4% | -72.2% (active) | -44.3% (active) | -33.1% (active) |  | 
Cn1cc(-c2ccc3occ(-c4cccc(-c5ccncc5)c4)c3n2)cn1 | -1.75% (active) | 30.7% | 13.1% | 11.3% | 9.56% (active) | 21.9% | 12% | -15.7% (active) | 10.9% | 13.2% | 3.95% (active) | 7.42% (active) | 55.4% | 36.5% | 31.8% | 18.4% | -10.7% (active) | 4.84% (active) |  | 15.7%
O=C1/C(=C/c2ccc(Br)cc2)COc2ccc(O)cc21 | 107% | 98.5% | 73.3% | 47.9% | 99.1% | 86.7% | 80.1% | 103% | 1.32% (active) | 16.6% | 12.1% | 79.1% | 94.8% | 97.9% | 120% | 96.8% | 96.2% | 94.6% |  | 
Cc1[nH]c(C(=O)Nc2ccc(C(N)=O)cc2OC(C)C)c(Cl)c1Cl | 100% | 86.3% | 99.9% | 74.4% | 117% | 97.2% | 105% | 84.3% | 92.5% | 89.2% |  | 101% | 98.3% | 98.2% | 96.4% | 105% | 88.7% | 112% | 90.4% | 95.1%
COc1cc(/C=C/c2cc(/C=C/c3ccc(O)c(OC)c3)n(C(=O)Nc3ccc(C)cc3C)n2)ccc1O | -27.2% (active) | -14.7% (active) | 0.467% (active) | -38.7% (active) | 15.9% | 5.29% (active) | -36.6% (active) | -14.7% (active) | 1.54% (active) | -20.7% (active) |  | -34.7% (active) | -4.24% (active) | 7.87% (active) | -63.6% (active) | -37.3% (active) | -15% (active) | 7.64% (active) | -16.7% (active) | -1.75% (active)
COc1ccc(C2=NN(C=O)C(c3ccc(Oc4nc5c(c(=O)n(C)c(=O)n5C)n4C)c(OC)c3)C2)cc1 (stereo not drawn) | 100% | 91.8% | 53.8% | 74% | 104% | 84.8% | 75.2% | 85.5% | 80.5% | 66.7% |  | 85.2% | 96.6% | 72.3% | 114% | 101% | 89.6% | 63.4% | 79.6% | 87.7%
